This note sets out measurements from PubChem BioAssay (NCI).

Compounds without any hit were thinned out: in the full panel of roughly 83,000, 20% have a hit.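 In brief: 96-well plates, 48 h treatment, single concentration, percent growth endpoint.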 Values without a mark were called inactive. Activity calls are given as the source filed them. Rule for the calls: active = growth percent below 10; inactive = the rest.

What all share (experiment): NCI-60 one-dose screen, 48 h (100 = growth as untreated, 0 = no growth, -100 = all killed)
The test system of one test is HCT-15 colon. The note with it: 10 µM unless noted.
The subject of the next test is HT29 colon. Particulars: 10 µM unless noted.
For the next test, the system named is SNB-75 CNS. Particulars: 10 µM unless noted.
In the next test the test system is SNB-19 CNS. Particulars: 10 µM unless noted.
The subject of a further test is U251 CNS. Particulars: 10 µM unless noted.
Another test deals with PC-3 prostate. The note with it: 10 µM unless noted.
The test system of the next test is SK-MEL-5 melanoma. The note with it: 10 µM unless noted.
A further test has as its system UACC-62 melanoma. Particulars: 10 µM unless noted.
A further test has as its system LOX IMVI melanoma. The note with it: 10 µM unless noted.
For the next test, the system named is SK-MEL-28 melanoma. Particulars: 10 µM unless noted.
A further test relates to SK-MEL-2 melanoma. Particulars: 10 µM unless noted.
A further test concerns EKVX NSCLC. Particulars: 10 µM unless noted.
Another test concerns SN12C renal. Particulars: 10 µM unless noted.
In the next test the test system is UO-31 renal. The note with it: 10 µM unless noted.
In another test the test system is TK-10 renal. The note with it: 10 µM unless noted.
A further test has as its system ACHN renal. Particulars: 10 µM unless noted.
The next test has as its system CAKI-1 renal. Particulars: 10 µM unless noted.
For the next test, the system named is A498 renal. Particulars: 10 µM.
In another test the test system is HL-60(TB) leukemia. The note with it: 10 µM unless noted.
In the next test the test system is CCRF-CEM leukemia. The note with it: 10 µM unless noted.

For the molecule `O=C([O][Hg][CH2]C1OCCOC1[CH2][Hg][O]C(=O)c1ccccc1)c1ccccc1` (stereo not given), the growth in the test on HCT-15 colon is -79.5% (active); in the test with HT29 colon, 83.6%; in the test on SNB-75 CNS, 92.5%; with SNB-19 CNS, 105%; in the test on U251 CNS, 43%; with PC-3 prostate, 70.5%. In addition, the growth is 93.1% with SK-MEL-5 melanoma; 106% in the test with UACC-62 melanoma; -92.7% (active) in the test with LOX IMVI melanoma; -96.7% (active) with SK-MEL-28 melanoma; 95.4% in the test with SK-MEL-2 melanoma; 123% with EKVX NSCLC. Further, the growth was 76.2% in the test with SN12C renal; -94.8% (active) in the test with UO-31 renal; -99.5% (active) in the test with TK-10 renal; -99.5% (active) with ACHN renal; -94.7% (active) in the test on CAKI-1 renal; 132% in the test with A498 renal. Moreover, the values for the growth in the test with HL-60(TB) leukemia and in the test on CCRF-CEM leukemia were -24.7% (active) and -15.8% (active), respectively.
Turning to `C#C[C@]1(OC(=O)CCCCCC)CC[C@H]2[C@@H]3CCC4=CC(=O)CC[C@@H]4[C@H]3CC[C@@]21C`, the growth with HCT-15 colon was 39.9%; with HT29 colon, 9.11% (active); in the test on SNB-75 CNS, 81.5%; in the test with SNB-19 CNS, 53.7%; in the test with U251 CNS, 50.9%; in the test with PC-3 prostate it was 32.7%. The growth in the test with SK-MEL-5 melanoma is 20.5%; in the test on UACC-62 melanoma, 25.6%; in the test with LOX IMVI melanoma it was 8.13% (active); in the test on SK-MEL-28 melanoma it was 43.3%; in the test on SK-MEL-2 melanoma, 55.1%; with EKVX NSCLC, 55.6%. Also, the growth is 47.3% with SN12C renal; 54.7% in the test with UO-31 renal; 54.7% with TK-10 renal; 54.2% in the test on ACHN renal; 56.1% in the test on CAKI-1 renal; 80.5% with A498 renal. Moreover, the growth in the test with HL-60(TB) leukemia was 4.53% (active); in the test with CCRF-CEM leukemia, 41.2%.
For the molecule `Oc1c(CCl)cc(Cl)cc1CCl`, the growth was 109% with HCT-15 colon; 104% in the test on HT29 colon; 95.8% in the test with SNB-75 CNS; 107% in the test with SNB-19 CNS; 110% with U251 CNS; 93.9% in the test with PC-3 prostate. Further, the growth in the test with SK-MEL-5 melanoma was 104%; in the test with UACC-62 melanoma, 116%; in the test with LOX IMVI melanoma it was 93.8%; in the test with SK-MEL-28 melanoma, 126%; with SK-MEL-2 melanoma, 105%; in the test with EKVX NSCLC, 104%. The growth in the test with SN12C renal is 122%; in the test on UO-31 renal it was 86.4%; with TK-10 renal, 106%; with ACHN renal, 106%; in the test with CAKI-1 renal it was 104%; with A498 renal, 119%. Also, the growth with HL-60(TB) leukemia is 103%; in the test on CCRF-CEM leukemia, 108%.
Take `COc1ccc(/C=C/c2cc(OC)c(OC)c(OC)c2)cc1NC(=O)/C=C/c1ccc(F)cc1`: the growth was 25.2% with HCT-15 colon; 9.9% (active) with HT29 colon; 3.26% (active) in the test with SNB-75 CNS; 33.5% with SNB-19 CNS; 36.8% in the test with U251 CNS; 28.7% in the test with PC-3 prostate. Besides, the growth in the test on SK-MEL-5 melanoma is 7.06% (active); in the test with UACC-62 melanoma, 35.5%; in the test on LOX IMVI melanoma, 39%; in the test on SK-MEL-28 melanoma, 47.2%; with SK-MEL-2 melanoma, 49.6%; in the test with EKVX NSCLC it was 47.3%. The growth was 39.6% in the test with SN12C renal; 39% in the test with UO-31 renal; 88.4% in the test on TK-10 renal; 48.4% with ACHN renal; 33.9% in the test on CAKI-1 renal; -3.96% (active) in the test with A498 renal. The growth was -20% (active) in the test with HL-60(TB) leukemia and 11% with CCRF-CEM leukemia.
Turning to `CC(C)=CCC[C@H](C(=O)O)[C@@H]1CC[C@]2(C)C3=C(CC[C@@]12C)[C@@]1(C)CC[C@H](O)C(C)(C)[C@@H]1CC3`, the growth is 97.7% in the test with HCT-15 colon; 91% in the test with HT29 colon; 90.1% in the test on SNB-75 CNS; 97.1% in the test on SNB-19 CNS; 94.5% with U251 CNS; 84.8% in the test on PC-3 prostate. Further, the growth with SK-MEL-5 melanoma is 103%; in the test with UACC-62 melanoma, 96.1%; in the test on LOX IMVI melanoma, 102%; with SK-MEL-28 melanoma, 103%; with SK-MEL-2 melanoma, 91%; with EKVX NSCLC it was 95%. Further, the growth in the test with SN12C renal was 102%; in the test on UO-31 renal it was 89.8%; with TK-10 renal, 93.8%; in the test with ACHN renal it was 101%; in the test on CAKI-1 renal, 75%; in the test on A498 renal, 104%. Also, the growth with HL-60(TB) leukemia is 85.1%; with CCRF-CEM leukemia it was 109%.
As for `COc1cccc2c1c(C(=O)C(=O)Nc1cc(C)no1)cn2Cc1ccc(F)cc1`, the growth in the test with HCT-15 colon was 29.5%; in the test on HT29 colon, 24.8%; in the test with SNB-75 CNS, 53.6%; in the test with SNB-19 CNS, 66%; in the test with U251 CNS, 51.7%; in the test on PC-3 prostate it was 62.5%. In addition, the growth in the test on SK-MEL-5 melanoma is 36.3%; in the test with UACC-62 melanoma, 38.7%; in the test on LOX IMVI melanoma, 56.1%; with SK-MEL-28 melanoma, 68.3%; in the test on SK-MEL-2 melanoma, 75.1%; in the test with EKVX NSCLC, 78.9%. Also, the growth in the test on SN12C renal was 62.2%; in the test with UO-31 renal, 57.5%; in the test with TK-10 renal, 82.6%; with ACHN renal, 88.6%; with CAKI-1 renal, 86.7%; in the test with A498 renal it was 91.1%. Besides, the growth in the test with HL-60(TB) leukemia was 1.01% (active); in the test on CCRF-CEM leukemia, 66.6%.
Take `C[N+](C)(C)Cc1cc(Cl)ccc1O`: the growth in the test with HCT-15 colon was 91.8%; in the test with HT29 colon, 97.5%; in the test on SNB-75 CNS, 99.3%; in the test with SNB-19 CNS, 118%; with U251 CNS it was 98.7%; in the test with PC-3 prostate, 99.8%. In addition, the growth with SK-MEL-5 melanoma was 93.1%; with UACC-62 melanoma, 102%; in the test on LOX IMVI melanoma, 99%; in the test with SK-MEL-28 melanoma, 102%; with SK-MEL-2 melanoma, 99.7%; with EKVX NSCLC it was 115%. Also, the growth with SN12C renal was 106%; in the test with UO-31 renal, 90.8%; in the test on TK-10 renal it was 110%; with ACHN renal it was 95.9%; in the test with CAKI-1 renal, 106%; with A498 renal it was 90.1%. For the same molecule, the growth in the test with HL-60(TB) leukemia was 87.4%; with CCRF-CEM leukemia it was 8.41% (active).
As for `CN1CCC(O)(c2ccc(F)cc2)C(C(=O)c2ccc(F)cc2)C1` (stereo not given), the growth in the test on HCT-15 colon was 107%; in the test on HT29 colon, 122%; in the test on SNB-75 CNS it was 113%; with SNB-19 CNS, 95.1%; in the test on U251 CNS, 107%; in the test on PC-3 prostate, 98.4%. In addition, the growth in the test on SK-MEL-5 melanoma was 102%; in the test with UACC-62 melanoma it was 100%; with LOX IMVI melanoma, 94.3%; with SK-MEL-28 melanoma, 121%; with SK-MEL-2 melanoma it was 91.2%; in the test on EKVX NSCLC, 106%. Besides, the growth was 104% with SN12C renal; 84.7% in the test on UO-31 renal; 110% in the test with TK-10 renal; 101% in the test on ACHN renal; 104% in the test on CAKI-1 renal; 104% with A498 renal. The growth is 134% in the test with HL-60(TB) leukemia and 85.2% in the test with CCRF-CEM leukemia.
